# From PubChem BioAssay
# A number with no mark means an inactive call. No rule for the calls is given here.
# Target: Pantothenate synthetase (Mycobacterium tuberculosis (strain ATCC 25618 / H37Rv)) (UniProt P9WIL5)
# Test: Recombinant Mtb pantothenate synthetase (PanC) inhibitors, coupled enzyme, confirmatory (AID 375);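 also: 0% = full reaction with vehicle and 100% = no enzyme background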
# Conditions: coupled enzyme assay; at 10 µM, active compounds read high
# Chain of Pantothenate synthetase (Mycobacterium tuberculosis (strain ATCC 25618 / H37Rv)) (P9WIL5 whole entry, looked up): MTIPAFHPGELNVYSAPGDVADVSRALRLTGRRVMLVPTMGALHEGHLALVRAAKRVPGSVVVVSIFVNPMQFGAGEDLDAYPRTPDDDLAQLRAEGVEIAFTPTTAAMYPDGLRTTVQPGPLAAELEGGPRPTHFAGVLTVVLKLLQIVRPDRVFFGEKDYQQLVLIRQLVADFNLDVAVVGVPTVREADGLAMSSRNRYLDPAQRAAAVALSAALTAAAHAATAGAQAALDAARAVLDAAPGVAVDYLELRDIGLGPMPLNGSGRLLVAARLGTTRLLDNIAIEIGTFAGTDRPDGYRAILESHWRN
row,SMILES,inhibition [%]
1,O=C(CCC1COc2ccccc2O1)NCC1COc2ccccc2O1 (configuration not stated),0
2,COc1cc(NC(=O)C2CCCN2S(=O)(=O)c2cccc3cccnc23)cc(OC)c1OC (configuration not stated),0
3,CCOc1ccc(NC(=O)CN(c2cc(C)cc(C)c2)S(=O)(=O)c2c(C)noc2C)cc1,7
4,Cc1ccc(S(=O)(=O)NCC2CCC(C(=O)NCCCN3CCOCC3)CC2)cc1 (configuration not stated),0
5,N#CCSCC(=O)Nc1ccc(F)cc1,0
6,COc1ccc(/C=N/O)cc1COc1ccc(NC(C)=O)cc1,1
7,Cc1ccc(S(=O)(=O)CC2CSc3nnc(C)c(=O)n32)cc1 (configuration not stated),0
8,c1ccc(-c2cc(CSc3nc4ccccc4[nH]3)on2)cc1,0
9,CCN(CC)C(=O)C1CCCN(c2ncnc3c2cnn3-c2ccc(Cl)cc2)C1 (configuration not stated),4
10,O=C(OCc1nnc(-c2ccccc2)o1)c1ccc2ccccc2n1,1
11,Cc1nnc2ccc(N3CCN(c4cccc(C(F)(F)F)c4)CC3)nn12,0
12,O=c1c(F)cn(C2CCCO2)c(=O)n1Cc1c(F)cccc1Cl (configuration not stated),0
13,CCOc1ccccc1NC(=O)C1CCCN(S(=O)(=O)c2cccc3cccnc23)C1 (configuration not stated),6
14,O=C1CNCc2[nH]c3ccccc3c2N1c1ccccc1,0
15,O=c1c(-c2ccc(Br)cc2)coc2c(CN3CCOCC3)c(O)ccc12,0
16,CCOC(=O)c1cnn(-c2cc(C)nc3c(-c4ccccc4)c(C)nn23)c1N,6
17,COc1ccc(S(=O)(=O)NC2CCCCC2)c(C)c1C,4
